Measurements published in the supplement of paper PMC12532568.
Structures can show the parent of a compound that is named as a salt.

Test system: Danio rerio larvae Tg(actc1b:ZsGreen-LC3), 3 dpf
Assay: LC3 puncta relative area vs vehicle, without NH4Cl (log2 fold change); higher = more autophagosomes
Details: 10 µM; treatment time 16 h; NH4Cl: none
Experimental: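 Transgenic Tg(actc1b:ZsGreen-map1lc3) zebrafish larvae (2 dpf) were treated for 16 h with Tocris library compounds at 10 µM (n = 12 larvae per compound). Skeletal-muscle LC3 puncta area relative to body area was measured by high-content confocal imaging before and after 4 h of 100 mM NH4Cl (autophagic flux), normalised to vehicle (DMSO), and reported as log2 fold change.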

SMILES | LC3 puncta (log2)
O=C(O)C1=CCCNC1 [Guvacine hydrochloride] | -0.168
O=c1nc2ccccc2c2n1CC(CN1CCN(c3ccccc3)CC1)N2 (stereo not given) | 0.0176
O=C(O)C1=CCNCC1 [Isoguvacine hydrochloride] | 0.169
NS(=O)(=O)c1cc2c(cc1Cl)NC(C1CC3C=CC1C3)NS2(=O)=O (stereo not given) [Cyclothiazide] | -0.147
S=C(S)N1CCCC1 [Pyrrolidinedithiocarbamate ammonium] | 0.439
COCCOC(=O)C1=C(C)NC(C)=C(C(=O)OC(C)C)C1c1cccc([N+](=O)[O-])c1 (stereo not given) [Nimodipine] | 0.31
CCN(CC)CCOc1ccc(Cc2ccccc2)cc1 [DPPE fumarate] | 0.714
NC(=O)Nc1sc(-c2ccc(F)cc2)cc1C(N)=O | 0.302
c1ccc2nc(C3=NCCN3)cnc2c1 [BU 239 hydrochloride] | -0.208
Clc1cccc(Nc2nnc(-c3ccccc3)c3ccccc23)c1 | 0.29
CC(C(O)c1ccc(O)cc1)N1CCC(Cc2ccccc2)CC1 (stereo not given) [Ifenprodil hemitartrate] | -0.219
COc1cc2c(CCNC(C)=O)c[nH]c2cc1Cl [6-Chloromelatonin] | -0.363
COc1ccc2[nH]c(I)c(CCNC(C)=O)c2c1 [2-Iodomelatonin] | 0.515
CCN(CC)CCOC(=O)C1(c2ccc([N+](=O)[O-])cc2)CCCC1 [Nitrocaramiphen hydrochloride] | 0.254
CCN(CC)CCOCCOC(=O)C1(c2ccccc2)CCCC1 [Carbetapentane citrate] | -0.0165
c1ccc(CN(CC2=NCCN2)c2ccccc2)cc1 [Antazoline hydrochloride] | 0.664
N[C@H](C(=O)O)c1ccc(O)c(C(=O)O)c1 [(S)-3-Carboxy-4-hydroxyphenylglycine] | 0.267
NCC(O)(CS(=O)(=O)O)c1ccc(Cl)cc1 (stereo not given) [2-Hydroxysaclofen] | 0.46
COc1ccc(CCN(C)CCc2ccc(OC)c(OC)c2)cc1OC [YS-035 hydrochloride] | 0.265
COc1ccccc1N1CCN(CC(O)COc2cccc3ccccc23)CC1 (stereo not given) [Naftopidil dihydrochloride] | -0.0568

SMILES | LC3 puncta (log2)
CCCCCCN(CCCCCC)C(=O)Cc1c(-c2ccc(F)cc2)[nH]c2ccccc12 | 0.084
CC#CCOC(=O)C1=CCCN(C)C1 [Arecaidine but-2-ynyl ester tosylate] | 0.463
CC[C@@H]1C(=O)OC[C@@H]1Cc1cncn1C [Pilocarpine hydrochloride] | 0.203
NS(=O)(=O)c1cccc2c1c([N+](=O)[O-])cc1nc(O)c(O)nc12 | 0.286
O=C(/C=C/c1ccc(O)c(O)c1)O[C@H](Cc1ccc(O)c(O)c1)C(=O)O [Rosmarinic acid] | 0.0606
CCC(C)N(C)C(=O)c1cc2ccccc2c(-c2ccccc2Cl)n1 (stereo not given) | -0.0562
Cc1ccc(/C(=C\CN2CCCC2)c2ccccn2)cc1 [trans-Triprolidine hydrochloride] | -0.298
N=C(N)S/C=C\C(=O)O [ZAPA sulfate] | 0.0963
O=C(O)CC/C=C\C[C@H]1CO[C@@H](c2ccccc2Cl)O[C@H]1c1ccccc1O | -0.249
CC(C)[C@H]1CC[C@H](C(=O)N[C@H](Cc2ccccc2)C(=O)O)CC1 [Nateglinide] | 0.316
N[C@H](C(=O)O)c1cc(O)cc(O)c1 | 0.537
CC(=O)N[C@@H](CC(=O)N[C@@H](CCC(=O)O)C(=O)O)C(=O)O [Spaglumic acid] | -0.106
O=[N+]([O-])c1cc2nc(O)c(O)nc2cc1[N+](=O)[O-] | 0.0864
C1COC(NC(C2CC2)C2CC2)=N1 [Rilmenidine hemifumarate] | 0.278
CC(N)(Cc1ccc(O)c(O)c1)C(=O)O (stereo not given) | 0.269
NC(C(=O)O)c1cc(O)cc(O)c1 (racemic) | 0.194
O=[N+]([O-])c1cccc2c(Br)[nH]nc12 [3-Bromo-7-nitroindazole] | 0.159
N[C@H]1CCN(O)C1=O | 0.0498
NC(=O)CCCCn1ccc(NC(N)=NCC(F)(F)F)n1 | 0.486
Cc1ccc(OCC(O)C(C)NC(C)C)c2c1CCC2 (stereo not given) [ICI 118,551 hydrochloride] | -0.0345
